An excerpt weighted towards active compounds, which were near 19% of everything screened.
CHX counter = counter-screen for Shiga toxin inhibitors: cycloheximide protein synthesis inhibition; 300,000 tested, 12% active; max response, %; cell reporter, cycloheximide protein synthesis inhibition counterscreen; in the data active = max response mostly above about 13%, no sharp cut-off; inactive = mostly below about 14%; note: read at 38.3 µM for the half of the compounds with a filed dose; 0% is about no effect
Shiga toxin inh = Shiga toxin inhibition; 290,000 tested, 9.2% active; AID 2315; Vero cells, Shiga toxin protein synthesis inhibition reporter; inhibition, % at 38.7 µM; in the data active = inhibition mostly above about 28%, no sharp cut-off; inactive = mostly below about 43%; note: 0% is about no effect
SARS PLpro yeast = inhibitors of SARS-CoV papain-like protease in yeast. S. cerevisiae expressing SARS-CoV PLpro, growth rescue. Potency, µM (top dose mostly 32.9 µM), without a hit: at the top dose activity, positive = growth rescue, hits mostly activators. 330,000 tested, 0.19% active. AID 485353; calls by dose curve; note: potency is the fitted concentration of half-maximal effect; 0% is about no effect; nearly all actives have a fitted effect of over 55% in size
Pf growth 48h = P. falciparum growth inhibition at 48 hours (one generation); P. falciparum luciferase growth in erythrocytes, 48 h; Potency, µM (doses to about 28.7 µM), for inactives: at the highest dose activity change, negative = inhibition, actives largely listed as inhibitors; 310,000 tested, 5.9% active; note: potency is the fitted concentration of half-maximal effect; % is set by controls: 0 for no effect and ±100 for the full control effect
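Luciferase-expressing P. falciparum in infected erythrocytes (2% hematocrit, 0.1% parasitemia final) in RPMI 1640/0.5% Albumax were exposed to compound for 48 hours at 37 C, 5% CO2; growth read as luminescence.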
AMA1-RON2 inh = inhibitors of Plasmodium falciparum AMA1-RON2 interaction; AlphaScreen AMA1-biotinylated RON2 peptide binding; Potency, µM (titrated, usually from 58.2 µM), without a hit: top-dose activity change, negative = inhibition, usual class: inhibitors; 360,000 tested, 0.2% active; AID 720542;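 note: potency is the fitted concentration of half-maximal effect; 0% = vehicle wells and -100% = peptide control; nearly all actives have a fitted effect of over 45% in size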
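AMA1 (3D7) with his tag at 25 nM final met compounds first, then biotinylated RON2 peptide at 25 nM; detection used donor plus acceptor beads, 10 µg/mL apiece, read by AlphaScreen after 30 min at room temperature.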
Pf growth 96h = P. falciparum growth inhibition at 96 hours; AID 504834; 320,000 tested, 6.9% active; P. falciparum luciferase reporter growth, 96 h; Potency, µM (series often up to 28.7 µM), for inactives: top-dose activity change, negative = inhibition, actives largely listed as inhibitors; note: potency is the fitted concentration of half-maximal effect; % is set by controls: 0 for no effect and ±100 for the full control effect
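Luminescence readout: decreased luciferase signal marks inhibited growth of reporter-expressing P. falciparum in infected red cells (2% hematocrit, 0.05% parasitemia final), exposed to compound two generations (96 h, 37 C, 5% CO2).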
* = called active by the depositor; i = inactive; ? = inconclusive; · = no result shown; + = active, no number; ! = repeats disagree; [ ] = dose if it differs, or a comment. Unless noted, calls come from the whole dose curve; as a rule, active = well fitted curve in the direction sought with a large enough effect; inconclusive = small, poorly fitted or top-dose-only effect, or another doubt; inactive = no such curve, though single readings can be large; an effect the other way counts as inactive or inconclusive.

SMILES	CHX counter	Shiga toxin inh	SARS PLpro yeast	Pf growth 48h	AMA1-RON2 inh	Pf growth 96h
O=C(/C=C/c1ccc2c(c1)OCO2)NCc1ccco1	25*	33	-1%	34%	-26%	70%
COc1cc(C(=O)Nc2ccc(NC(=O)c3ccccc3)nc2)cc(OC)c1OC	9	11	-4%	5.2µM*	-4%	29%
Cc1[nH]c(=O)[nH]c(=O)c1NS(=O)(=O)c1ccc2c(c1)CCCC2	-1	12	29%	-13%	27%	·
O=C(Nc1cccc2ccccc12)N1CC=C(c2ccccc2)CC1	-4	35	3%	·	-2%	0.1µM*
Cc1ccc(C(=O)Nc2cccc(C(=O)NCc3ccco3)c2)cc1	19*	35*	?	48%	-1%	-26%
Cc1ccc(NC(=O)c2cc(-c3ccccc3)nn2-c2ccccc2)c(Br)c1	-1	8	-15%	?	-18%	12µM*
COc1ccc(CC(NC(C)=O)C(=O)NC2CCN(S(=O)(=O)c3ccc(NC(C)=O)cc3)CC2)cc1OC (stereo not drawn)	1	-8	0%	0%	1%	13µM*
O=C(NCc1ccccc1)c1ccc2c(c1)OCCO2	23*	26	-7%	57%	4%	36%
COc1cccc(-n2c(C)nnc2SCC(=O)Nc2ccccc2N2CCOCC2)c1	-4	14	8%	?	2%	?
CCOC(=O)c1ccc(N2Cc3ccccc3C2=NC(=O)c2cccc([N+](=O)[O-])c2)cc1	·	·	·	·	-10%	·
O=C(NCCc1ccccc1)c1ccc([N+](=O)[O-])cc1	6	56	4%	403%	-3%	?
CCNC(=S)Nc1ccc(Cl)cc1Cl	-3	35	?	7%	-10%	-20%
CC1(C)CC(=O)c2sc(NS(C)(=O)=O)nc2C1	-4	-3	·	0%	-9%	5%
Cc1cc(=O)oc(C)c1C(=O)Nc1ccc(F)cc1	-1	21	0%	41%	-11%	79%
CC(=O)OCCNC(=O)Cn1cnc2c1c(=O)n(C)c(=O)n2C	-3	-41	0%	3%	6%	·
CC(C)CC(=O)N1CCN(c2ccc(NC(=O)c3ccco3)cc2)CC1	-1	2	1%	?	-3%	9.3µM*
Cc1ccc(S(=O)(=O)CCC(=O)NCCN2C(=O)S/C(=C/c3ccc(F)cc3)C2=O)cc1	16*	-1	-20%	4%	6%	-1%
COc1ccc(C(=O)N2CCOCC2)cc1S(=O)(=O)N1CCCc2ccccc21	2	-1	9%	-15%	2%	19%
COc1ccc(/C=C2\Sc3ccc(C(=O)NCCN4CCCCCC4)cc3N(C)C2=O)cc1	1	-7	1%	3.3µM*	-15%	-4%
Cc1nc2cc(F)ccc2n1C1CCN(C(=O)c2ccc(F)cc2F)CC1	0	-8	2%	?	-12%	?
CC(C)c1onc(C(=O)NCc2ccccn2)c1[N+](=O)[O-]	10	-4	-3%	?	24%	2%
O=C(Cc1ccc(Br)cc1)Nc1ncc([N+](=O)[O-])s1	68*	96*	-5%	-106%	32%	-1%
COc1ccc(CCN2CC(O)=C(c3nc4ccccc4c(=O)[nH]3)C2=N)cc1OC	5	-13	5%	13µM*	21%	·
CCOc1ccccc1NC(=O)CSc1nc2cccnc2n1C	-5	-22	0%	-13%	-14%	28%
CC(=O)Oc1ccccc1C(=O)N1CCN(S(=O)(=O)c2ccc3ccccc3c2)CC1	-1	3	0%	·	-3%	?
SMILES	CHX counter	Shiga toxin inh	SARS PLpro yeast	Pf growth 48h	AMA1-RON2 inh	Pf growth 96h
CCN(C(=O)CSc1ccc2ccccc2n1)C1CCCCC1	·	·	-21%	·	15%	·
COc1cc(-c2nnc(CSc3nnc(Nc4ccc(Oc5ccccc5)cc4)s3)o2)cc(OC)c1OC	15*	26	16%	?	19%	?
Cn1c(-c2cccc(Br)c2)cnc1NCc1ccccc1O	3	2	-1%	?	?	5.2µM*
COc1ccc(S(=O)(=O)N2CCOC2CNC(=O)C(=O)NCc2ccccc2OC)cc1 (stereo not drawn)	-2	-10	5%	-51%	-16%	?
CC1=C2CC3C(CC=C4C[C@@H](O)CC[C@@]43C)[C@@H]2CC[C@]12O[C@@H]1C[C@H](C)CN[C@H]1[C@H]2C (stereo partly drawn)	12	-7	·	·	·	·
CC(Oc1ccccc1)C(=O)Nc1nc(-c2ccncc2)cs1 (stereo not drawn)	·	·	-5%	-27%	8%	-31%
Cc1ccccc1NC(=O)c1nnn(-c2ccc3c(c2)OCCO3)c1N	53*	80*	-7%	85%	4%	?
O=C(C1CC1)N1CCc2cc(Br)cc(S(=O)(=O)NCc3ccc4c(c3)OCO4)c21	-1	11	-5%	-12%	7%	?
COC(=O)Cc1c(C)c2ccc(OC3CCCCC3=O)cc2oc1=O (stereo not drawn)	39*	30*	3%	54%	5%	42%
CCc1cccc2c(C(=O)CSc3nnc(-c4ccncc4)n3C)c[nH]c12	-3	-2	-1%	?	-12%	10µM*
O=C(c1cn(-c2ccccc2)nc1-c1ccc(F)cc1)N1CCOCC1	16	23	0%	-4%	-9%	10%
COC(=O)C(C)NC(=O)c1cn(-c2ccccc2OC)c(=O)c2ccccc12 (stereo not drawn)	-2	-2	0%	9%	-4%	1%
CCN(C(=O)CN(C)Cc1cccc(Cl)c1Cl)c1c(N)n(Cc2ccccc2)c(=O)[nH]c1=O	-5	-15	20%	-13%	9%	?
Cc1ccc(S(=O)(=O)N2CCN(C(=O)c3ccccn3)CC2)cc1	-2	26	1%	-7%	-9%	20%
COc1ccc(C(=O)C2CCCN(C(=O)c3csc(C(C)=O)c3)C2)c(C)c1 (stereo not drawn)	1	0	-5%	-6%	-12%	0%
O=C(Cc1ccc2c(c1)OCCO2)Nc1ccc(Cl)c(S(=O)(=O)N2CCOCC2)c1	·	·	-19%	?	-1%	9.3µM*
CC/C(=C\C(=O)c1cccnc1)Nc1ccc(C)c(C)c1	17*	52*	-1%	?	-3%	?
CCOc1cc(CNC2CCCC2)ccc1OCc1ccccc1Cl	-8	-4	-1%	?	-7%	-55%[5.75 µM]
CC(C)(C)NC(=O)Cn1c(=O)n(CC(=O)NC(C)(C)C)c2ccccc21	3	-23	1%	5%	-1%	?
O=C(CN(C(=O)c1csnn1)c1ccc(F)c(Cl)c1)NC1CCCCC1	30*	51	1%	17%	-9%	0%
C#CCOCCOCCOCCNc1nc(N2CCOCC2)nc(N2CCN(C(=O)[C@H](Cc3cc4ccccc4[nH]3)n3cc([C@@H](N)CC(C)C)nn3)CC2)n1	1	-14	0%	2.3µM*	-8%	4.1µM*
CC(C)NC[C@H]1CCc2cc(CO)c([N+](=O)[O-])cc2N1	·	·	·	-10%[12.8 µM]	·	-12%[12.8 µM]
O=C(COC(=O)CNC(=O)c1cc(Cl)cc([N+](=O)[O-])c1)NC(=O)NCc1ccco1	·	·	0%	·	14%	·
CN1C(=O)C(=Cc2cn(CC(=O)N3CCCC3)c3ccccc23)C(=O)N(C)C1=O	-3	-6	-1%	7%	0%	3%
CC(=O)n1c(Cl)c(NC(=O)CCl)c2ccccc21	-1	-13	?	·	-1%	2.1µM*
Cc1ccc(-n2nc3c(n2)/C(=N/O)CC/C3=N\O)cc1	44*	48*	-35%	i	-4%	i

High-throughput results (PubChem BioAssay)
